Most compounds without a hit are left out; they make up all but 11% or so of the library.
USP28 inh: blocks human USP28 ubiquitin-rhodamine cleavage | Q96RU2 | purified USP28, Ub-rhodamine cleavage fluorescence, 30 min | inhibition, % at 25 µM | 47,000 compounds, 3% hits | AID 1645857
USP30 block: inhibitors of human USP30 deubiquitinase | AID 1645860 | purified USP30, Ub-rhodamine cleavage fluorescence | 47,000 compounds, 5.3% hits | inhibition, % at 25 µM | Q70CQ3
Target sequence (Q70CQ3 whole entry, looked up): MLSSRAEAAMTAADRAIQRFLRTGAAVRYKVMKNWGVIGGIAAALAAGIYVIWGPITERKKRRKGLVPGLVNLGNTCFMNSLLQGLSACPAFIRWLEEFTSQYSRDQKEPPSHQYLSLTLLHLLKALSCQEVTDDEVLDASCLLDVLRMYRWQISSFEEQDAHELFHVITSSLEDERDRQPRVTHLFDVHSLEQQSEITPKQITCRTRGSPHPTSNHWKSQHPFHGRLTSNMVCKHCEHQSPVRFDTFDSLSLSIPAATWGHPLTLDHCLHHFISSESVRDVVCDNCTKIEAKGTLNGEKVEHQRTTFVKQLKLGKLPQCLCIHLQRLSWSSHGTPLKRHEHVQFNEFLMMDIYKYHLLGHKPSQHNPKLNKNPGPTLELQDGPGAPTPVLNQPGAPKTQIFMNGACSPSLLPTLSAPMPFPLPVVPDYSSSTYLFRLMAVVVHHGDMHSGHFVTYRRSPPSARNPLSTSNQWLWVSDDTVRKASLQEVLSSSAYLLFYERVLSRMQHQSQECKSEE
USP17 block: human USP17-like deubiquitinase inhibition | purified USP17, Ub-rhodamine cleavage fluorescence, 3 h | inhibition, % at 50 µM | AID 1645855 | 47,000 compounds, 6.5% hits
Active calls of the source: *. No stated cut-off is given here; in the data, active means inhibition above about 30%; inactive means the rest.

SMILES	USP28 inh	USP30 block	USP17 block
O=C(Nc1ccccc1)c1ccccc1SCC(=O)N1CCCC1	12	21	12
Cc1ccc2c(COC(=O)c3ccc4ccccc4c3)cc(=O)oc2c1	-4	-5	-4
Cc1ccc2c(=O)c3c([nH]c2c1C)CCN(CC(=O)NCc1ccc2c(c1)OCO2)C3	-4	-11	52*
O=C(Nc1cnn(-c2ncncc2N2CCCCC2)c1)c1ccc2c(c1)OCO2	0	-15	-23
CCCn1nnc2cc(S(=O)(=O)N3CCC(C(=O)N4CCOCC4)CC3)ccc21	11	27	10
COc1ccc(-c2cc3c(=O)n(CC(=O)NCCCN4CCCC4)ncn3n2)cc1	10	47*	60*
Cc1cccc(NC(=O)Nc2cccc(-c3nnc(-c4ccccc4)o3)c2)c1	15	25	16
CC(NC(=O)c1cn(-c2cc(N3CCOCC3)ncn2)cn1)c1ccccc1 (centres undefined)	1	-6	6
CC(Nc1ccccc1Oc1ccccc1)C(=O)N1CC(=O)Nc2ccccc21 (centres undefined)	37*	3	6
O=c1[nH]c(C2CCN(S(=O)(=O)c3ccc(S(=O)(=O)NC4CCCC4)cc3)CC2)nc2c1nnn2Cc1cccc(Cl)c1	38*	59*	23
COc1ccc(N2CCn3c(SCC(=O)Nc4cccc(F)c4)nnc32)cc1	9	34*	37*
Cc1ccccc1NC(=O)C1CCCN(S(=O)(=O)Cc2ccc(F)cc2)C1 (centres undefined)	0	24	10
CCC(=O)c1c[nH]c(C(=O)NCCCn2ccnc2)c1	-9	-20	-12
O=[N+]([O-])c1cc(Cl)ccc1N1CCN(c2ccccc2F)CC1	16	12	12
CC(C(=O)NCc1ccc2c(c1)OCO2)N1CCN(c2ccc(O)cc2)CC1 (centres undefined)	30	23	73*
NC(=O)C[C@H](NC(=O)[C@H](Cc1ccccc1)n1c(=O)[nH]c2ccccc2c1=O)C(=O)N1CCC(C(=O)O)CC1	-7	2	-19
O=C(c1ccncc1)N1CCC(c2c[nH]c3ccccc23)(c2c[nH]c3ccccc23)CC1	6	4	47*
COc1ccc(CCC(=O)Nc2ccc3c(c2)Sc2ncccc2C(=O)N3C)cc1	55*	-70	-8
O=C(C1CC(=O)N(c2ccc(F)cc2)C1)N1CCN(c2ccccc2F)CC1 (centres undefined)	15	23	7
O=C(O)CC1(c2ccc(F)cc2)C2CC3CC(C2)CC1C3 (centres undefined)	15	40*	32*
Cc1ccn2c(=O)cc(COc3cccc(NC(=O)COc4ccccc4C)c3)nc2c1	-44	-271	-158
Cc1ccc(NC(=O)Cn2c(=O)n(CCC(=O)NCCc3ccccc3)c(=O)c3ccccc32)cc1C	0	13	11
N#Cc1cc2c(nc1SCC(=O)NC1CCCCC1)CCCC2	-5	-17	-7
COc1ccccc1NC(=O)CSc1ncc(S(=O)(=O)c2ccc(C(C)C)cc2)c(N)n1	18	-12	-10
O=C(Nc1ccc(F)cc1F)Nc1nccn(-c2cccc(F)c2)c1=O	-2	4	12
SMILES	USP28 inh	USP30 block	USP17 block
C=C(CCC=C(C)C)[C@H]1CC[C@]2(C)[C@@H]1CC[C@@H]1[C@@]3(C)CCC(=O)C(C)(C)[C@@H]3CC[C@]12C	16	31*	40*
O=c1[nH]c(NC2CCN(Cc3nnnn3Cc3ccc4c(c3)OCO4)CC2)nc2c1CCCC2	8	38*	0
CCCCNC(=O)c1nc(CS(=O)(=O)c2ccc(Cl)cc2)no1	6	4	-2
Cc1cc(Cl)ccc1NC(=O)CCS(=O)(=O)c1ccc2c(c1)OCC(=O)N2	-9	-8	34*
COCCNC(=O)CCCn1c(=O)c2cc(OC)c(OC)cc2n(CC(=O)N2CCCc3ccccc32)c1=O	8	29	22
COc1cccc(NC(=O)c2oc3ccccc3c2NC(=O)COc2cccc(OC)c2)c1	0	6	-4
O=S(=O)(c1ccccc1)c1nnn2c1nc(Nc1ccc(F)cc1)c1ccccc12	0	17	5
O=C(c1ccccc1)N1CC[C@@H]2CN(C(=O)c3ccc(O)cc3)[C@@H]2C1	-11	-6	-7
Cc1cccc(C(C)C)c1NC(=O)CN1c2ccc(F)cc2-c2ccccc2S1(=O)=O	5	30*	3
O=C(CCn1c(=O)[nH]c2ccccc2c1=O)N1CCN(c2ccc([N+](=O)[O-])cc2)CC1	0	-1	17
Cc1cc(C)cc(NS(=O)(=O)c2cc3[nH]c4c(c3cc2C)C(=O)CC(C)(C)C4)c1	-13	-23	10
O=C(N[C@H]1[C@H](O)[C@H](O)C[C@@H]1C1CCCCC1)c1cncnc1	11	-34	-30
COc1ccccc1-c1cc2n(n1)CCN(C(=O)c1ccncc1)C2	5	8	1
N#Cc1ccc(-c2nc(-c3cn(Cc4cccc(F)c4)nn3)no2)cc1	0	-32	36*

Assay outcomes: PubChem, Buhrlage Lab, Dana-Farber Cancer Institute and Novartis Institutes for BioMedical Research (Cambridge, Mass)
